D2 antagonist – D2 dopamine receptor (human) antagonism; actives 2% (n = 340,000); AID 485344; HEK293 TREx D2 cells, calcium flux, dopamine EC80; inhibition, % at 10 µM; in the data active = inhibition above about 30%; inactive = below that, where a call was filed; also: 0% is about no effect
Target sequence (P14416 whole entry, looked up): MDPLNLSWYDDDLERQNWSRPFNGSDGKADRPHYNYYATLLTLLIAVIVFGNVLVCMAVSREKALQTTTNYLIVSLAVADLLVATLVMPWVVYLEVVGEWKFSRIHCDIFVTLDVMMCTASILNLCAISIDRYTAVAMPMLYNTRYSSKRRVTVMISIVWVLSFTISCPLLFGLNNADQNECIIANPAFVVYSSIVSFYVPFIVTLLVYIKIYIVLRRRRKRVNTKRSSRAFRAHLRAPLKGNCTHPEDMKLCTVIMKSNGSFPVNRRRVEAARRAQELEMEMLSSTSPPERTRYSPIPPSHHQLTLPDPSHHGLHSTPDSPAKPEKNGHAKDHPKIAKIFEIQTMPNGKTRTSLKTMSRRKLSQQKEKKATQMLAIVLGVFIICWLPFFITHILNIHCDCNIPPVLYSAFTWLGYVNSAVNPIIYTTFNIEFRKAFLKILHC
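In this primary screen, negative modulation is detected by tracking calcium flux after an EC80 dopamine challenge in inducible HEK293 T-REx D2 cells preexposed to test compound for 180 s.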
D2 ag-1 – D2 dopamine receptor (human) agonism; actives 0.53% (n = 340,000); HEK293 T-REx D2 cells, calcium flux agonist mode; P14416; activation, % at 2 µM;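 active = activation over 3 SD above normal in the single-dose calcium agonist read, cut at about 30% in these data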; also: 0% is about no effect
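Tetracycline-induced HEK293 T-REx cells with force-coupled D2 receptor, plated overnight at 30 C, loaded with no-wash calcium dye. After a 10 s baseline, compound was pin-added and calcium flux read kinetically for 180 s; calcium rises flagged agonists.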
D2 ag-2 – human D2 receptor agonism in beta-arrestin assay; activation, % (test concentration not listed); DiscoveRx PathHunter D2 beta-arrestin, luminescence, 90 min; 100% = 57 uM dopamine signal; actives 0.084% (n = 360,000); AID 624465; P14416; in the data active = activation above about 40%
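DiscoveRx PathHunter D2 beta-arrestin cells (2,100/well) attached overnight, then compound-stimulated 90 min at 37 C in HBSS/10 mM HEPES/0.1% Tween-20 buffer; beta-galactosidase complementation read by luminescence after 1 h at ambient temperature. Dopamine 57 uM final (EC100) as control.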
D2 PAM-1 – potentiates the human D2 dopamine receptor allosterically. DiscoveRx D2 beta-arrestin cells, luminescence, 90 min; 100% = 57 uM dopamine signal. potentiation, % (no concentration beside the values). AID 624464. actives 0.23% (n = 360,000). P14416; in the data active = potentiation above about 50%
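PathHunter D2 cells, attached overnight at 37 deg C, received compound in DMSO plus dopamine at EC20 (50 nM final) for 90 min at 37 deg C. Beta-arrestin recruitment was read as luminescence after 1 h with detection reagent at ambient temperature.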
D2 PAM-2 – positive allosteric modulators of human D2 dopamine receptor. actives 0.34% (n = 340,000). HEK293 T-REx D2, calcium flux, EC20 dopamine potentiation. potentiation, % at 10 µM;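 active = potentiation over 3 SD above the plate norm, cut at about 30% in these data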; also: 0% is about no effect
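Tetracycline-induced HEK293 T-REx cells force-coupled to calcium signalling expressed D2; compounds were pin-added after a 10 s baseline, read kinetically 180 s, then an EC20 dopamine challenge followed with a further 180 s calcium read.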
Active calls of the source: *; . = not tested or not shown. An excerpt weighted towards active compounds, which were near 2.4% of everything screened.

SMILES | D2 antagonist | D2 ag-1 | D2 ag-2 | D2 PAM-1 | D2 PAM-2
O=C(Nc1ccc2nc(SCC(=O)N3CCCc4ccccc43)sc2c1)c1ccccc1 | . | 4.4 | . | . | 5.5
CCOc1ccc(OCC)c(NS(=O)(=O)c2c(C(=O)N3CCCCCC3)c(C)n(C)c2C)c1 | . | . | . | . | -7.5
CCOC(=O)N1N=C(CC)CC1(O)C(F)(F)F (stereo not drawn) | 5.4 | -0.4 | -2.8 | -10.4 | 38.1*
Cc1ccccc1NC(=O)c1ccc(CN2CCc3ccccc3C2)cc1 | . | . | -1.1 | -15.2 | .
COc1ccc(/C=C\C(=O)NCC(=O)N/N=C/c2cccc(OC)c2O)cc1 | -3.0 | 0.5 | -3.6 | -14.4 | -15.6
CCc1nnc(NC(=O)CSc2nnc(CNc3ccc(Cl)cc3)o2)s1 | 49.9* | 0.3 | 5.6 | 3.6 | 9.2
CC1CCC(C(C)C)C(OC(=O)C[n+]2cc(-c3ccc(Cl)cc3)n3c2CCCCC3)C1 (stereo not drawn) | 33.1* | 0.9 | 1.0 | -6.5 | -5.2
O=C(CN1CCN(C(c2ccccc2)c2ccccc2)CC1)N1CCN(c2ccccc2)CC1 | -10.1 | -0.6 | -6.3 | -32.0 | -14.8
CCOC(=O)c1sc2nc(C)nc(SCC(=O)NC3CCS(=O)(=O)C3)c2c1C (stereo not drawn) | -17.2 | -1.0 | 3.0 | -8.1 | 41.8*
COc1cc(NC(=O)Cn2cnc(S(=O)(=O)N3CCOCC3)c2)cc(OC)c1OC | 45.4* | -0.7 | -2.5 | -28.1 | -7.3
CCCCNC(=O)N1CCc2ccccc2C1 | -5.3 | -1.4 | -3.0 | -13.7 | 3.9
O=c1c(O)c(-c2cccs2)oc2ccccc12 | -28.5 | 41.9* | 2.0 | 5.6 | 1.3
COc1ccc(C(=O)NCCC2=CCCCC2)cc1OC | 34.5* | -0.4 | -2.0 | -17.6 | -21.2
Cc1cccc2sc(NC(=O)C3CCCO3)nc12 (stereo not drawn) | 31.9* | -0.2 | -0.6 | -3.9 | -3.9
CSc1oc(-c2ccccc2)nc1S(=O)(=O)c1ccc(C)cc1 | 34.3* | 2.5 | -3.9 | -3.5 | 0.6
CCCN(C(=O)c1noc2c1COc1ccc(C)cc1-2)c1ccc(Cl)c(Cl)c1 | . | -0.2 | . | . | 4.1
O=C(Nc1cccc(Cl)c1)NC1CC2CCC(C1)N2Cc1ccco1 (stereo not drawn) | 64.3* | 1.2 | 1.4 | -3.8 | -35.0
CCn1nnnc1-c1ccc(OC)c(S(=O)(=O)Nc2ccc(C)c(C)c2)c1 | -17.9 | -0.1 | 2.1 | -19.4 | -1.9
CCc1cccc(NC(=O)C2CCN(C(=O)c3cnn(-c4ccccc4)c3-n3cccc3)CC2)c1 | . | 0.7 | . | . | 0.3
COc1ccc(CCNC(=O)CCc2cn(Cc3ccc(C)cc3)c3ccccc23)c(OC)c1OC | . | . | . | . | -5.0
Nn1c(SCC(=O)Nc2ccccc2F)nnc1C1CCCCC1 | -9.4 | -0.5 | 1.8 | -9.8 | 36.8*
CCN(CC)CCNC(=O)c1ccc(N2CCCCC2)c(NS(=O)(=O)c2ccc(C)cc2)c1 | 56.2* | 0.9 | -4.8 | -25.7 | -17.5
Cc1coc2c1c(C)cc1oc(=O)c(CC(=O)NCC(=O)O)c(C)c12 | 7.6 | 1.8 | 2.2 | -4.8 | -11.4
N#Cc1ccc(NC(=O)Cn2c3[n+](c4ccc(C(F)(F)F)cc42)CCCCC3)cc1 | -16.8 | 0.0 | -4.3 | -18.3 | -11.8
O=C1/C(=C\c2cccc(O)c2O)SC(=S)N1Cc1ccccc1 | . | . | 2.8 | -5.1 | 13.7
SMILES | D2 antagonist | D2 ag-1 | D2 ag-2 | D2 PAM-1 | D2 PAM-2
COc1cc2ccccc2cc1C(=O)OCC(=O)c1c(N)n(C)c(=O)n(C)c1=O | 52.1* | 0.4 | -1.3 | -21.1 | 1.1
CC(C)=CCN1CCN(CCC2=C(C)CCCC2(C)C)CC1CCO (stereo not drawn) | 60.9* | 0.0 | -3.2 | -4.8 | -17.0
CNCCOc1ccccc1-c1ccccc1 | 45.0* | 0.8 | 2.5 | -33.0 | -22.0
COc1cccc(NC(=O)C2CC(=O)N(Cc3ccco3)C2)c1 (stereo not drawn) | 36.6* | 0.7 | -5.6 | -0.6 | -1.3
Cc1cc(NC(=O)CN2C(=O)N(C)C3(CCCCC3)C2=O)ccc1Br | 33.4* | 1.0 | -1.7 | 0.0 | -11.8
Cc1ccc(NC(=O)CN(C)S(=O)(=O)c2ccc3c(c2)n(C)c(=O)c(=O)n3C)c(C)c1 | 0.5 | -0.6 | -5.1 | -6.2 | -0.4
Cc1ccc(CN2C3CCCC2CC(NC(=O)c2ccc(C)cc2)C3)cc1 (stereo not drawn) | 74.5* | -1.8 | 2.7 | -20.1 | -26.4
CC(C)CCNC(=O)c1ccc(Cn2c(SCC(=O)NC(C)C)nc3ccccc3c2=O)cc1 | . | 0.6 | . | . | -12.9
